These results are taken from PubChem BioAssay AID1625 (Sanford-Burnham Center for Chemical Genomics, 2009).

The structures appear in SMILES notation. Out of some 190,000 compounds screened, about 570 (0.3%) were called active.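 Rule for the calls: active = z-score above 3 at 5 µM with at least 500 cells counted in the well; inconclusive = wells under 500 cells, flagged as cytotoxic or low count; inactive = the rest.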 For the sample, actives were picked, then their nearest neighbours and some compounds at random.

A short description of this assay: insulin promoter activators in MIN6 cells, imaging, high-content screening, mouse beta cells (AID 1625).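 For cell count: total cells summed across four imaged fields per well.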 As to conditions: MIN6 insulin promoter-GFP reporter, at 5 µM; cell count: measured here: cytotoxicity, nuclei count; z-score: stronger effect = higher value.
`Cc1ccc(C(=O)NC(=S)Nc2ccc(N3CCOCC3)cc2)cc1`: the cell count amounted to 1440 cells and the z-score is -0.06 (inactive).
On to `N#C/C(=C/c1ccc(-c2ccccc2[N+](=O)[O-])o1)C(=O)NCCN1CCCCC1`, for which the cell count was determined as 1040 cells and the z-score was 0.44 (inactive).
Regarding `CC1CCN(c2ccc([N+](=O)[O-])cc2C(N)=O)CC1`, the cell count worked out at 1470 cells and the z-score was 0.15 (inactive).
For `CC(C)(C)c1ccc(CCC2OCC(CN3CCOCC3)O2)cc1` (stereo not given), the cell count was 1070 cells and the z-score was -0.91 (inactive).
Taken in the same sequence, the figures for `Cc1cc2c(c(=O)n1Cc1ccco1)C(c1ccccc1)C(C#N)=C(N)O2` (stereo not given) were 961 cells and -0.43 (inactive).
On the same counts, the results for `CCCCOc1ccc(CON(C(C)=O)C(C)=O)cc1Cl` are 1140 cells and -0.26 (inactive).
As to `O=C(O)CC1=C(Nc2ccccc2)C(=O)N(c2ccccc2)C1c1ccc(Cl)cc1` (stereo not given), the cell count was 1370 cells and the z-score is -0.28 (inactive).
Turning to `COc1c(C=O)c(CCN(C)C(=O)c2ccc(F)cc2)cc2c1OCO2`, the cell count came to 1010 cells and the z-score was 0.62 (inactive).
As to `C1=C(N2CCOCC2)/C(=C/c2nc3ccccc3[nH]2)CC1`, the cell count was 905 cells and the z-score is 3.43 (active).
Taken in the same sequence, the figures for `COc1cc(SC)ccc1C(=O)Nc1cc(C)ccn1` were 1210 cells and 0 (inactive).
Taken in the same sequence, the figures for `Cc1ccc(CNC(=O)CC2Sc3ccccc3NC2=O)cc1` (stereo not given) were 1420 cells and -0.57 (inactive).
Taken in the same sequence, the figures for `O=S(=O)(c1ccc(Cl)cc1)N1CCCN(c2ccc(C(F)(F)F)cn2)CC1` were 1100 cells and -0.98 (inactive).
With `O=C(NCCc1csc(-c2ccccc2)n1)c1ccccc1F`, the cell count is 879 cells and the z-score is 4.15 (active).
On the same counts, the results for `O=C(CCCN1C(=O)/C(=C\c2ccccc2)SC1=S)Nc1ccccc1O` are 1110 cells and -1.05 (inactive).
Taken in the same sequence, the figures for `CN1CCN(C(=O)/C(=C\c2ccc3c(c2)OCO3)NC(=O)c2cccs2)CC1` were 1300 cells and 0.04 (inactive).
Taken in the same sequence, the figures for `c1ccc(Nc2nc(N3CCOCC3)c3ccccc3n2)cc1` were 637 cells and -1.26 (inactive).
`c1ccc2[nH]c(NCCN3CCOCC3)nc2c1`: the cell count was 1180 cells and the z-score was 0.66 (inactive).
Taken in the same sequence, the figures for `Cc1ccccc1NC(=S)NNC(=O)c1cccc(Br)c1` were 1120 cells and 0.03 (inactive).
On to `CCOC(=O)C1=NN(c2ccc(Cl)cc2)/C(=C/C2=NCCc3cc(OC)c(OC)cc32)S1`, for which the cell count worked out at 1380 cells and the z-score was 0.35 (inactive).
On the same counts, the results for `COCc1cc(=O)[nH]c(SC)n1` are 1140 cells and -0.01 (inactive).
Taken in the same sequence, the figures for `COc1ccc(N2C(=O)C(Cc3ccccc3)NC2=S)cc1` (stereo not given) were 1180 cells and 0.5 (inactive).
Take `S=c1[nH]nc(-c2cccs2)n1/N=C/c1cn(-c2ccccc2)nc1-c1ccc(Cl)cc1`: the cell count is 941 cells and the z-score was -0.14 (inactive).
On the same counts, the results for `Cc1c(C(=O)N2CCCc3ccccc32)sc2nc(-c3ccccc3)cn12` are 661 cells and 1.22 (inactive).
On the same counts, the results for `Cc1oc(-c2ccccc2F)nc1CS(=O)(=O)CC(=O)NCCCN(C)C1CCCCC1` are 1560 cells and 0.14 (inactive).
On the same counts, the results for `Cc1ccc(C(=O)NC(=S)NCc2cccnc2)cc1` are 1660 cells and 1.63 (inactive).
As for `Cc1oc(C(N)=O)cc1COc1ccc(C(N)=O)cc1`, the cell count is 1120 cells and the z-score was -0.28 (inactive).
On the same counts, the results for `Cc1ccnc(NC(=O)CCCOc2ccccc2)c1` are 1410 cells and -0.12 (inactive).
Taken in the same sequence, the figures for `CC(C)CN(CC(C)C)CC(O)CN(c1ccccc1)S(=O)(=O)c1ccccc1[N+](=O)[O-]` (stereo not given) were 1100 cells and -1.15 (inactive).
Taken in the same sequence, the figures for `COc1ccc(OC)c(-c2c(=O)n(OCc3ccccc3Br)c3ccccc3[n+]2[O-])c1` were 1330 cells and -0.44 (inactive).
`[O-][N+]12CCCCC1CCCC2CO` (stereo not given): the cell count was 977 cells and the z-score is 0.05 (inactive).
Take `CCN(CC(=O)Nc1cccc(S(N)(=O)=O)c1)Cc1nc2ccccc2c(=O)[nH]1`: the cell count was 1090 cells and the z-score was 0.21 (inactive).
Taken in the same sequence, the figures for `CCn1c2ccccc2c2cc(NC(=O)Nc3ccc([N+](=O)[O-])cc3C)ccc21` were 1070 cells and -0.69 (inactive).
On the same counts, the results for `Cc1ccc(-c2nnn(CC(=O)N(CCO)C(C(=O)NC(C)(C)C)c3ccncc3)n2)cc1` (stereo not given) are 1330 cells and -0.54 (inactive).
Regarding `CCc1cccc(CC)c1NC(=S)Nc1ccc2cn[nH]c2c1`, the cell count worked out at 1180 cells and the z-score is -0.06 (inactive).
Taken in the same sequence, the figures for `Cc1ccc(C(=O)N/C(=C/c2cccs2)C(=O)N2CCCCC2)cc1` were 1270 cells and 0.22 (inactive).
Taken in the same sequence, the figures for `CS(=O)(=O)c1ccc2nnn(OCC(=O)Nc3cccc(C#N)c3)c2c1` were 1340 cells and -0.14 (inactive).
On the same counts, the results for `CCOC(=O)C1CCN(C(=O)Nc2cccc(OC)c2)CC1` are 1010 cells and -0.44 (inactive).
Turning to `CCOc1ccc(NC(=S)N2CCC(N(C)CC3CCCO3)CC2)cc1` (stereo not given), the cell count is 1410 cells and the z-score was 3.59 (active).
On the same counts, the results for `Cc1cc(/C=N/Nc2ccc([N+](=O)[O-])cn2)c(C)n1-c1cccc(C(=O)O)c1` are 1080 cells and -0.44 (inactive).
For `Cn1ccc(NC(=O)Nc2ccc(Cl)cc2)n1`, the cell count is 1320 cells and the z-score is 0.16 (inactive).
On the same counts, the results for `COc1ccc(C2C(C(=O)Nc3ccccc3OC)=C(C)Nc3nnnn32)c(OC)c1` (stereo not given) are 1590 cells and 0.06 (inactive).
Taken in the same sequence, the figures for `CCOc1ccc(-n2cnc3c(=O)[nH]c(N)nc32)cc1` were 1510 cells and -0.16 (inactive).
Take `Oc1ccc(/C=N/Nc2nc(-c3ccccc3F)nc3ccccc23)c(O)c1`: the cell count worked out at 1070 cells and the z-score was 3.69 (active).
Taken in the same sequence, the figures for `O=C(CNC(=O)c1ccccc1)NCC(=O)OCC(=O)c1ccccc1` were 1240 cells and -0.32 (inactive).
On the same counts, the results for `CCC(C)N(C)C1CCN(C(=S)Nc2ccc(OC)cc2)CC1` (stereo not given) are 1120 cells and 0.62 (inactive).
Regarding `Cc1cc2nc3c(=O)n(Cc4ccccc4)c(=O)[nH]c3nc2cc1N`, the cell count was determined as 1490 cells and the z-score was 12.1 (active).
With `C=CCNC(=S)N1CCN(CCN=Cc2c(C)[nH]n(-c3ccc([N+](=O)[O-])cc3)c2=O)CC1`, the cell count is 1470 cells and the z-score was 1.08 (inactive).
On the same counts, the results for `COc1ccc(C(=O)C2CCCN(C(=O)c3cc4nc(C)cc(C)n4n3)C2)cc1F` (stereo not given) are 1470 cells and -0.02 (inactive).
On the same counts, the results for `Cc1ccc(OCC(=O)Nc2nnc(-c3ccco3)s2)cc1` are 1050 cells and -0.23 (inactive).
Taken in the same sequence, the figures for `Cc1[nH]n(-c2ccc([N+](=O)[O-])cc2)c(=O)c1C=NCCN1CCN(C(=O)c2ccccc2F)CC1` were 1450 cells and 4.48 (active).
Turning to `O=C(Cn1c(N2CCN(C/C=C/c3ccccc3)CC2)nc2ccccc21)c1ccccc1`, the cell count is 1150 cells and the z-score was -0.35 (inactive).
Taken in the same sequence, the figures for `C/C(=N\Nc1cccc(C(=O)O)c1)c1ccc2c(c1)Nc1ccccc1S2` were 1020 cells and -0.12 (inactive).
With `CC(C)OP(=O)(OC(C)C)C(Nc1ccccc1)c1cccc([N+](=O)[O-])c1` (stereo not given), the cell count worked out at 992 cells and the z-score was -0.35 (inactive).
Taken in the same sequence, the figures for `CN1CCN(C(c2cc3cc4c(cc3[nH]c2=O)OCCO4)c2nnnn2C2CCCC2)CC1` (stereo not given) were 1180 cells and -0.16 (inactive).
Turning to `CC(=O)Nc1ccc(CC#N)cc1`, the cell count is 1210 cells and the z-score was -0.63 (inactive).
As for `Cc1nn(-c2ccccc2)c(C)c1NC(=O)CCl`, the cell count was found to be 1030 cells and the z-score was 3.88 (active).
Regarding `O=C(CC1Nc2ccccc2NC1=O)Nc1ccccc1NC(=O)CC1Nc2ccccc2NC1=O` (stereo not given), the cell count was 1140 cells and the z-score was 0.1 (inactive).
Consider `O=C(NCCc1ccccn1)c1cccnc1Oc1ccc(Cl)cc1`, for which the cell count is 1560 cells and the z-score was -0.11 (inactive).
Taken in the same sequence, the figures for `Cc1cc(/C=N/n2cnnc2)c(C)n1-c1cccc(C(=O)O)c1` were 1240 cells and 4.18 (active).
Taken in the same sequence, the figures for `O=C(CN1CCN(Cc2ccccc2)CC1)NC(c1ccccc1)c1ccccc1` were 847 cells and 0.25 (inactive).
For the compound `CC(C)(C)c1cc(C(=O)NCc2cccnc2)ccn1`, the cell count was 1480 cells and the z-score is 4.34 (active).
On to `Cc1ccc(NNC(=O)C2CCC2)cc1C`, for which the cell count is 1450 cells and the z-score was -0.26 (inactive).
Taken in the same sequence, the figures for `CCCCNC(=O)c1onc(CSc2cccc(OC)c2)c1C(=O)O` were 1420 cells and -0.14 (inactive).
Taken in the same sequence, the figures for `O=C(CCn1nnc2ccccc2c1=O)N[C@@H](Cc1c[nH]c2ccccc12)C(=O)O` were 1030 cells and 0.15 (inactive).
On the same counts, the results for `CC(=O)N1N=C(c2ccncc2)OC1(Cc1ccccc1)Cc1ccccc1` are 1090 cells and 0.04 (inactive).
In the case of `CN(CC(=O)Nc1ccc(F)cc1)CC(=O)Nc1ccc(Cl)c(S(=O)(=O)N2CCOCC2)c1`, the cell count was 1070 cells and the z-score is -0.46 (inactive).
On the same counts, the results for `Cc1nc2ccccc2nc1N/N=C/c1ccc(O)cc1O` are 1210 cells and -3.3 (inactive).
Taken in the same sequence, the figures for `NNC(=O)c1oc2nc(-c3ccccc3)cc(-c3ccco3)c2c1N` were 1010 cells and 1.58 (inactive).
`CCOc1cc2c(cc1OCC)C(C(=O)O)C(c1ccc(OC)c(O)c1)N(C)C2=O` (stereo not given): the cell count came out at 1550 cells and the z-score is 0.1 (inactive).
On to `O=C(CN1C(=O)CC(c2ccccc2)S(=O)(=O)c2ccccc21)NC1CCCC1` (stereo not given), for which the cell count is 1220 cells and the z-score is -1.1 (inactive).
Taken in the same sequence, the figures for `CCc1nnc(NC(=O)CCC(=O)NCc2ccccc2OC)s1` were 1600 cells and 4.05 (active).
Taken in the same sequence, the figures for `Cc1cc(C)c2[nH]c(=O)c(CN(Cc3ccccc3)C(=S)NCCCN(C)C)cc2c1` were 1260 cells and -0.25 (inactive).
Taken in the same sequence, the figures for `COC(=O)c1scc(S(=O)(=O)C(C)(C)C)c1-n1cccc1` were 1430 cells and 0.89 (inactive).
For the compound `Cc1nc(Cl)c(C#N)c2c1CCCC2`, the cell count worked out at 1110 cells and the z-score was 0.33 (inactive).
Taken in the same sequence, the figures for `O=C1N(c2ccccc2)C(=Nc2ccccc2)SC12CC2` were 1070 cells and -0.2 (inactive).
Consider `CCCCN(CCCC)CC(O)Cn1c2ccccc2c(=O)c2ccccc21` (stereo not given), for which the cell count came to 1110 cells and the z-score was -0.27 (inactive).
Taken in the same sequence, the figures for `CCCn1nc2cc(C(=O)NCc3ccccc3)ccc2c1OCC` were 1430 cells and 4.73 (active).
On the same counts, the results for `COc1ccc(-c2nc(CCNC(=O)c3ccc(Br)o3)cs2)cc1` are 1790 cells and -0.21 (inactive).
With `CC12CN(NC(=O)c3ccc(Cl)cc3)C3(C#N)CC1CCC23C` (stereo not given), the cell count is 1610 cells and the z-score was -0.1 (inactive).
On the same counts, the results for `COc1ccc(NS(=O)(=O)c2ccc(Oc3c(C#N)cccc3C#N)cc2)cc1` are 558 cells and -2.43 (inactive).
On the same counts, the results for `Cc1ccc(-n2c(Cc3cccs3)nnc2SCC(=O)OC(C)C)cc1` are 993 cells and 3.05 (active).
Regarding `O=C(CS(=O)(=O)Cc1ccccc1)NCC1CCCO1` (stereo not given), the cell count was 1220 cells and the z-score is -0.17 (inactive).
On the same counts, the results for `O=C(CSc1ccc(-c2ccccc2)nn1)NCC1CCCO1` (stereo not given) are 1230 cells and 3.02 (active).
On the same counts, the results for `Cc1cccc(C(=O)Nc2ccccc2C(=O)NCc2cccnc2)c1` are 1550 cells and 0.35 (inactive).
Turning to `CCOc1c2ccc(C(=O)NCc3ccc4c(c3)OCO4)cc2nn1C`, the cell count was 1870 cells and the z-score was 0.4 (inactive).
